The values that follow come from PubChem BioAssay (NCATS).

In test [1] the target is Estrogen receptor (Homo sapiens) (UniProt P03372). The test can be described thus: qHTS assay for small molecule antagonists of estrogen receptor alpha signaling (AID 588513; active = well fitted curve in the direction sought with a large enough effect in the signal ratio, with a control signal flat, not every such curve was filed as active; the % refers to the signal ratio; also: % is scaled to controls: 0 for no effect and ±100 for the full control effect). The essentials: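 Cells were plated at 5000/well and incubated 4 h at 37 C. Compounds were added as 1:2 dilution series, duplicates. 17-beta-estradiol (0.5nM final) was added for 18 h before CCF4 detection.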
In general terms: qHTS replaces the single test concentration by a dilution series.

Test [2] in a line: qHTS assay for small molecule antagonists of peroxisome proliferator-activated receptor delta signaling (AID 588535; active = well fitted inhibition curve with a large enough effect in the signal ratio, with a control signal flat, not every such curve was filed as active; the % refers to the signal ratio;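 as to max response: cells co-treated with a PPAR-delta agonist as stimulator during compound exposure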). The conditions noted are these: HEK293T PPARd-UAS-bla, beta-lactamase FRET ratio, 18 h; 460 nm channel. Put shortly:
(§1)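 HEK293T PPAR-delta-UAS-bla cells, 4000/well, 2% charcoal/dextran FBS; 5 h 37 C; cpd titration; 18 h 37 C; CCF4 2 h RT; FI 460/530 nm; Hill fit → IC50, efficacy.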

Test [3] addresses Peroxisome proliferator-activated receptor delta (Homo sapiens) (UniProt Q03181). The description is as above. The essentials:
as §1

Test [4] in a line: qHTS assay for small molecule agonists of retinoid X receptor alpha signaling (AID 588544). As to conditions: HEK293T RXRa-UAS-bla, beta-lactamase reporter, 18 h; 530 nm emission.
Test [5] deals with Thyroid hormone receptor beta (Homo sapiens) (UniProt P10828). Briefly: qHTS assay for small molecule antagonists of thyroid hormone receptor beta signaling (AID 588547; active = well fitted inhibition curve with a large enough effect in the signal ratio, with a control signal flat, not every such curve was filed as active; the % refers to the signal ratio;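 also: cells stimulated with 0.4 nM T3 agonist during compound exposure; series mostly up to about 77 µM; % is scaled to controls: 0 for no effect and ±100 for the full control effect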). The conditions noted are these: TR-UAS-bla HEK293, beta-lactamase ratio, antagonist mode, 18 h. Put shortly:
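Inhibition of T3-driven (0.4nM final) beta-lactamase reporter activity was measured over 0.59 nM to 92 uM compound after 18 h at 37 C. The cells were GripTite HEK293 TR-UAS-bla in charcoal/dextran-stripped serum, with CCF4 ratio read-out and IC50 from Hill fits.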

The nature of test [6]: qHTS assay for small molecule activators of the p53 signaling pathway (AID 651743; active = well fitted activation curve with a large enough effect in the signal ratio, not every such curve was filed as active; the % refers to the signal ratio; also: series mostly up to about 92 µM; % of control where 0% means no effect). The conditions noted are these: HCT-116 p53RE-bla, beta-lactamase FRET ratio, 16 h; activation: stronger effect = higher value. Put shortly:
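Read-out is fluorescence intensity from the LiveBLAzer B/G FRET substrate, added for 2 hours at room temperature after HCT-116 p53RE-bla cells had been incubated with compounds for 16 hours at 37 C.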

Test [7] is described as follows: qHTS assay for environmental chemicals that activate the Aryl hydrocarbon Receptor (AhR) signaling pathway (AID 651777). Also: % of control where 0% means no effect; nearly all actives have a fitted effect of over 15% in size. The conditions noted are these: 1A2-DRE human hepatoma cells, luciferase, 24 h; activation: stronger effect = higher value. Put shortly:
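Concentration–response screening used 1,200 1A2-DRE cells per well, 24 hr compound exposure (37 C, 5% CO2), and One-Glo luminescence as the AhR-driven CYP1A2 reporter signal.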

Test [8] deals with Peroxisome proliferator-activated receptor alpha (Homo sapiens) (UniProt Q07869). Briefly: qHTS assay for small molecule agonists of the peroxisome proliferator-activated receptor alpha (PPARalpha) signaling pathway (AID 651778). Also: % of control where 0% means no effect. The conditions noted are these: PathHunter PPARalpha complementation, chemiluminescence, 6 h; max response: stronger effect = higher value. Put shortly:
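Chemiluminescence from complemented enzyme reported PPARalpha activation in cells after 6 hr of compound treatment at 37 C. The detection reagent was incubated for 60 min at room temperature, and compounds were scored as agonists.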

Test [9] can be described thus: qHTS assay for small molecule agonists of the antioxidant response element (ARE) signaling pathway measured by Nrf2-dependant transcriptional activity (AID 720636; active = well fitted curve in the direction sought with a large enough effect in the repeat runs; an effect the other way counts as inactive or inconclusive;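 also: HepG2 cells with an ARE-driven luciferase reporter; % of control where 0% means no effect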). Put shortly: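 Attachment 6 hr at 37 C, then compound versus DMSO vehicle for 16 hr in ARE-luc HepG2 cells (1% dialyzed FBS); luminescence recorded 30 min after ONE-Glo addition at room temperature.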
The nature of test [10]: qHTS assay for small molecule agonists of the antioxidant response element (ARE) signaling pathway measured by Nrf2-dependant transcriptional activity - cell viability counter screen (AID 720653; active = well fitted curve in the direction sought with a large enough effect in the repeat runs; an effect the other way counts as inactive or inconclusive; also: % is scaled to controls: 0 for no effect and ±100 for the full control effect). As to conditions: ARE-bla HepG2 viability, CellTiter-Glo ATP luminescence, 16 h; max response: stronger effect = lower value. Put shortly: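 Cytotoxicity counter screen: intracellular ATP quantified by CellTiter-Glo luminescence in the same ARE-bla HepG2 plates, after 16 h compound exposure and a 2 h beta-lactamase substrate step.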

Test [11] is described as follows: qHTS assay for cell viability of HEK293 cells (AID 743288). Also: % is scaled to controls: 0 for no effect and ±100 for the full control effect; nearly all actives have a fitted effect of over 50% in size. The conditions noted are these: ATP luminescence (CellTiter-Glo), 18 h; max response: stronger effect = lower value. Put shortly: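 The Tox21 protocol used parental HEK293 cells treated for 18 h at 37 C with compounds delivered by pintool; ATP-coupled luminescence after 30 min at room temperature gave viability.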

The nature of test [12]: qHTS assay for cell viability of the p53RE-bla HCT-116 cell line (AID 743292). Also: % is scaled to controls: 0 for no effect and ±100 for the full control effect; nearly all actives have a fitted effect of over 55% in size. The essentials: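 Compound-exposed HCT-116 (p53RE-bla) cells, 4,000 per well, were kept 16 h at 37 C following a 5 h preincubation. Cell number was estimated from total ATP by CellTiter-Glo luminescence read after 30 min at room temperature.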
Test [13] deals with Nuclear receptor subfamily 1 group I member 2 (Rattus norvegicus) (UniProt Q9R1A7). Briefly: qHTS assay for small molecule activators of the rat pregnane X receptor (rPXR) signaling pathway (AID 651751; call rule not given here; also: 0% is about no effect). As to conditions: rPXR reporter cells, luciferase (One-Glo), 24 h.
Test [14] concerns the target Glucocorticoid receptor (Homo sapiens) (UniProt P04150). Briefly: qHTS assay for small molecule agonists of glucocorticoid receptor signaling (AID 588532; active = well fitted curve in the direction sought with a large enough effect in the signal ratio, with a control signal flat; the % refers to the signal ratio;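 also: 100% = dexamethasone at 0.1 µM and 0% = DMSO only wells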). The conditions noted are these: HeLa MMTV-bla, beta-lactamase ratio, agonist, 18 h; stronger effect = higher value; percent of dexamethasone control, DMSO zero. The essentials: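 Quantitative HTS using CellSensor MMTV-bla HeLa cells in charcoal/dextran-treated serum; compounds tested up to 92 uM. After 18 h at 37 C, CCF4 dye reported reporter induction.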

For test [15], the target named is Thyroid hormone receptor beta (Homo sapiens) (UniProt P10828). The test can be described thus: qHTS assay for small molecule agonists of thyroid hormone receptor beta signaling (AID 588545; calls by dose curve;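 also: 0% = DMSO only and 100% = 10 nM T3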). Put shortly: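 Compounds were tested as agonists in TR-UAS-bla-GripTite HEK 293 cells. After 18 hrs at 37 C, CCF4 substrate was added and fluorescence read after 2 hrs at room temperature.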

Test [16] in a line: qHTS assay for small molecule antagonists of retinoid X receptor alpha signaling (AID 588546; active = well fitted inhibition curve with a large enough effect in the signal ratio, with a control signal flat, not every such curve was filed as active; the % refers to the signal ratio;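 also: cells stimulated with 9-cis-retinoic acid as agonist; % is scaled to controls: 0 for no effect and ±100 for the full control effect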). As to conditions: HEK293T RXRa-UAS-bla, beta-lactamase ratio, antagonist mode; measured here: W530 green channel, cytotoxicity proxy. Put shortly:
(§2)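 Beta-lactamase reporter inhibition, read as CCF4 fluorescence ratio (ex 405, em 460/530 nm) after 2 h at RT. HEK293T UAS-bla cells, 2500/well, were stimulated with 9-cis-RA at 500 or 100 nM final alongside test compound for 18 h at 37 C.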

The target in test [17] is Retinoic acid receptor RXR-alpha (Homo sapiens) (UniProt P19793). The test is described as above. As to conditions: HEK293T RXRa-UAS-bla, beta-lactamase ratio, antagonist mode. Put shortly:
as §2

Test [18] in a line: qHTS assay for small molecule activators of the human pregnane X receptor (PXR) signaling pathway (AID 720659; call rule not given here; also: 0% is about no effect).
Test [19] has as its target Peroxisome proliferator-activated receptor gamma (Homo sapiens) (UniProt P37231). The test can be described thus: qHTS assay for small molecule agonists of peroxisome proliferator-activated receptor gamma signaling (AID 588536; active = well fitted curve in the direction sought with a large enough effect in the signal ratio, with a control signal flat, not every such curve was filed as active; the % refers to the signal ratio;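 also: 0% = DMSO basal wells and 100% = rosiglitazone at 2 µM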). Put shortly: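 Ratiometric blue/green fluorescence (405 nm excitation; 460 and 530 nm emission) from CCF4-loaded HEK293 reporter cells serves as signal. Exposure to test compounds lasts 16 h at 37 C in medium containing 1% charcoal/dextran-treated serum.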

Inconclusive results are not listed. Calls of active or inactive are those of the source. Unless noted, calls follow the shape of the dose curve; as a rule, active = well fitted curve in the direction sought with a large enough effect; inconclusive = small, poorly fitted or top-dose-only effect, or another doubt; inactive = no such curve, though single readings can be large; an effect the other way counts as inactive or inconclusive.

Sequence of Peroxisome proliferator-activated receptor delta (Homo sapiens) (Q03181 whole entry, looked up): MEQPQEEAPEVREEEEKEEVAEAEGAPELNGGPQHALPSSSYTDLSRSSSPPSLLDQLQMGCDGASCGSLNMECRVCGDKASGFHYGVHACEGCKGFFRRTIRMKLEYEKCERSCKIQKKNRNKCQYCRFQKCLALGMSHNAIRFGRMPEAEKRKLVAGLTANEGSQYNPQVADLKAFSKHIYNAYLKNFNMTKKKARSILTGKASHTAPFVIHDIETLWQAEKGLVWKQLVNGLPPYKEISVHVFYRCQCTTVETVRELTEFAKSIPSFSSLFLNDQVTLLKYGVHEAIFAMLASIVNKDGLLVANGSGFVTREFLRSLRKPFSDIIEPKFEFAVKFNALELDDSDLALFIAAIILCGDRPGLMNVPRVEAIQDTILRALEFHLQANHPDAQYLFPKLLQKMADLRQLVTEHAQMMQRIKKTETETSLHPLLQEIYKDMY
Sequence of Glucocorticoid receptor (Homo sapiens) (P04150 whole entry, looked up): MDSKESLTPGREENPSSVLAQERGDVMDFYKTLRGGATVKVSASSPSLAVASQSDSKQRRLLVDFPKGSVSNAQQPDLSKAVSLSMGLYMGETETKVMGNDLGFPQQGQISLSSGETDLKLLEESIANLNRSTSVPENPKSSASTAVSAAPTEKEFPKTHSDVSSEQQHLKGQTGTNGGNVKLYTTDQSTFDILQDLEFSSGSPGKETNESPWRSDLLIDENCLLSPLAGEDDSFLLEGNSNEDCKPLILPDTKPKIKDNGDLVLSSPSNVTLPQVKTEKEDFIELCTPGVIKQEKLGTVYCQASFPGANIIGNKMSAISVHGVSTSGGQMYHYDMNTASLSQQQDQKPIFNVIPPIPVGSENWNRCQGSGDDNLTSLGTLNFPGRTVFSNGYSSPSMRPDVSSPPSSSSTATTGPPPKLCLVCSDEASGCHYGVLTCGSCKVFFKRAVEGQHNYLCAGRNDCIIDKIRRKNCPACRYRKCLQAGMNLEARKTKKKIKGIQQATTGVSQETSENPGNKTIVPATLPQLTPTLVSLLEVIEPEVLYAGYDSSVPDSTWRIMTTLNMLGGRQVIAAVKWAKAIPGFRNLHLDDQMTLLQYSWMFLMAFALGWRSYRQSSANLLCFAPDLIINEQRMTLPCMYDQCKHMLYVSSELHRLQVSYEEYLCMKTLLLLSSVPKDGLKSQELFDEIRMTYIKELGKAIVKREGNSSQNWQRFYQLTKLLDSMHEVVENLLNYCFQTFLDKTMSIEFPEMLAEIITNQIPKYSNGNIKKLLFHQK
Sequence of Peroxisome proliferator-activated receptor alpha (Homo sapiens) (Q07869 whole entry, looked up): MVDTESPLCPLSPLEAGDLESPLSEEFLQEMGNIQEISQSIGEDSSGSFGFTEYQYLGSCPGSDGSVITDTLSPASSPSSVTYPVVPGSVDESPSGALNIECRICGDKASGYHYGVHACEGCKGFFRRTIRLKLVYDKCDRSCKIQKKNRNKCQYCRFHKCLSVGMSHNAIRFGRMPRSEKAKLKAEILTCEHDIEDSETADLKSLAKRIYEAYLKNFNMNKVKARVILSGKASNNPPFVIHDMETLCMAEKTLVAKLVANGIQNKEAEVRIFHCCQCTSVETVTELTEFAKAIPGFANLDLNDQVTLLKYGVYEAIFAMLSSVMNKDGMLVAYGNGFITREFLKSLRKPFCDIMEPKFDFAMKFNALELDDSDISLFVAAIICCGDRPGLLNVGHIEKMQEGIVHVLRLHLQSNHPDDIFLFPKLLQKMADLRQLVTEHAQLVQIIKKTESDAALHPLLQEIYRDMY
Sequence of Estrogen receptor (Homo sapiens) (P03372 whole entry, looked up): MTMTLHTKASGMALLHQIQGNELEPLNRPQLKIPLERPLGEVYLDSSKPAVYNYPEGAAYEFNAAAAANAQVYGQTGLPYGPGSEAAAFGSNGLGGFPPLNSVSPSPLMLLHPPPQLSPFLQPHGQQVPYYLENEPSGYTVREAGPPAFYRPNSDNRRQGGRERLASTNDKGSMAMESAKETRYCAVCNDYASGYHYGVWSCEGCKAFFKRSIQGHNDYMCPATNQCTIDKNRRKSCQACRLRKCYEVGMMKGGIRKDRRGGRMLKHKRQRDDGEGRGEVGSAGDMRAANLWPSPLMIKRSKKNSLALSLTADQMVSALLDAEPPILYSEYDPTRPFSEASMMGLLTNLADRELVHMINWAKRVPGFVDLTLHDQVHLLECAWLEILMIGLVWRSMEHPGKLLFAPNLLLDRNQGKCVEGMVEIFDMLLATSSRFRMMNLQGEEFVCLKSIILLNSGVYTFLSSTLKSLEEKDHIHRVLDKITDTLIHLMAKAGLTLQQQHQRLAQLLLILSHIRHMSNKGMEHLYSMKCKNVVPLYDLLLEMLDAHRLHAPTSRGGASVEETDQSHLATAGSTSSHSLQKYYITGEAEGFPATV
Sequence of Nuclear receptor subfamily 1 group I member 2 (Rattus norvegicus) (Q9R1A7 whole entry, looked up): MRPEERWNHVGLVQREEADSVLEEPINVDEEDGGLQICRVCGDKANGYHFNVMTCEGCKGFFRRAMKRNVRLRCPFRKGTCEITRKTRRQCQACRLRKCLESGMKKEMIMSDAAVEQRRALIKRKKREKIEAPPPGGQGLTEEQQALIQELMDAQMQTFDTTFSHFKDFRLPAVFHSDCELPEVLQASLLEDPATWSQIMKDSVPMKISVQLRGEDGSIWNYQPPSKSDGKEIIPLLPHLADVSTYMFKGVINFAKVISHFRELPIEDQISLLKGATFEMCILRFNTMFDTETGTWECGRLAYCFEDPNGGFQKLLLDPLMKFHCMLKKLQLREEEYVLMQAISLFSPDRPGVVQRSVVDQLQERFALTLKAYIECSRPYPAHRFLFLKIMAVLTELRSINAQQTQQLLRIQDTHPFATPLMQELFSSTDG
Sequence of Thyroid hormone receptor beta (Homo sapiens) (P10828 whole entry, looked up): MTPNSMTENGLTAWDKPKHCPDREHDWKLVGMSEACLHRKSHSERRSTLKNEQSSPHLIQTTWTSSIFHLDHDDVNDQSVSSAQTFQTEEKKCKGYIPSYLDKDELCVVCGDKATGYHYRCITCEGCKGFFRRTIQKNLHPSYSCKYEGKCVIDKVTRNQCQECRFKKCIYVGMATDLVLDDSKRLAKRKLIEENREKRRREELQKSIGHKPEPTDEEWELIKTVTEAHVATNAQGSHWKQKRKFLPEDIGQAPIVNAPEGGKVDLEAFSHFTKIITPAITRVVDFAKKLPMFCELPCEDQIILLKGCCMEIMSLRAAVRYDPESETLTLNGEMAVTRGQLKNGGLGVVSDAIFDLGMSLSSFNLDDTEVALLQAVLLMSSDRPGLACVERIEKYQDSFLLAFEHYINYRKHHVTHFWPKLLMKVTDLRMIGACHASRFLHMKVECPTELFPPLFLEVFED
Sequence of Peroxisome proliferator-activated receptor gamma (Homo sapiens) (P37231 whole entry, looked up): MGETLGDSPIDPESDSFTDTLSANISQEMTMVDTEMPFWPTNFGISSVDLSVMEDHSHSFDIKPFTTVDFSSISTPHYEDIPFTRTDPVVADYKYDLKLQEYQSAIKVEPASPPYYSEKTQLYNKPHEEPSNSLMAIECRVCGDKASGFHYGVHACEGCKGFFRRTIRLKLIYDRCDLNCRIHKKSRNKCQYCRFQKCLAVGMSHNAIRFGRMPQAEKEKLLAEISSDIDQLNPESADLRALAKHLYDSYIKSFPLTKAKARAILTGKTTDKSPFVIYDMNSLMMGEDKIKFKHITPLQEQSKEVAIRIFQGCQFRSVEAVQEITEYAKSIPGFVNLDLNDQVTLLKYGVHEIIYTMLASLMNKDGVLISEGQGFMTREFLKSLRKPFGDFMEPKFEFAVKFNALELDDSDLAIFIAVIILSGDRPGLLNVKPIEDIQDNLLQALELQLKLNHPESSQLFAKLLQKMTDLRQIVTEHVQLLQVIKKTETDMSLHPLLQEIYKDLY
Sequence of Retinoic acid receptor RXR-alpha (Homo sapiens) (P19793 whole entry, looked up): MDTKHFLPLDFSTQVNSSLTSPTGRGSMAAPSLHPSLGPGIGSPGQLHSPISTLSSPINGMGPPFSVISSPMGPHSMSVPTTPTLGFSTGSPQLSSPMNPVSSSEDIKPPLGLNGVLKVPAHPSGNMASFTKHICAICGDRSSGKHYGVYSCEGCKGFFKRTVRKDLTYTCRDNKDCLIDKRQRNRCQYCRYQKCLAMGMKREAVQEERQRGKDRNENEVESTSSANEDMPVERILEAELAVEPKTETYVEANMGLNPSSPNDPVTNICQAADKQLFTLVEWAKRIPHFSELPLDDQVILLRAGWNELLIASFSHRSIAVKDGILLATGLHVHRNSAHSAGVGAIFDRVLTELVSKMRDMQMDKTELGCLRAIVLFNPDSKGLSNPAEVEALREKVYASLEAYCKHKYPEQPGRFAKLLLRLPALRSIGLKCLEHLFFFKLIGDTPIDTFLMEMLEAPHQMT

For `O=S(=O)(O)c1cc(S(=O)(=O)O)c2c(N=Nc3ccccc3)c(O)ccc2c1`, the Potency entry in test [1], in test [3], in test [9] and in test [12] was “inactive” in each case. Besides, the max response is -19.3% in test [2]; -6.55% in [4]; -5.78% (inactive) in [8]; -9.68% (inactive) in test [10]; -12.7% (inactive) in [11]; 3.04% (inactive) in test [13]. In addition, the activity change % (negative = inhibition) in test [5] is -8.36% (inactive). In addition, the activation was -0.0659% (inactive) in [6] and 0.18% (inactive) in test [7].
`CC(=O)OC1CCC(C(C)(C)C)CC1` (centres undefined): the Potency entry in [1], in [3], in [15], in [9] and in test [12] was “inactive” in each case. The activation in [14] is -9.53% (inactive); in test [6], -2.06% (inactive); in [7], 3.13% (inactive). For the same compound, the max response is -10.4% in [2]; -2.86% in test [4]; -1.04% in [16]; -6.71% (inactive) in test [17]; -0.283% (inactive) in test [8]; 0.584% (inactive) in test [10]. In addition, the figures for the max response in test [11] and in [13] were -10.3% (inactive) and 4.95% (inactive), respectively. For the same compound, the activity change % (negative = inhibition) in test [5] was 5.89% (inactive). Further, in [18], the result was inactive.
As for `O=C(O)c1cccc(C(=O)O)c1`, the Potency result in [1], in test [3], in [15], in test [9] and in test [12] was “inactive” in each case. For the same compound, the results for the activation in test [14] and in [7] were -2.7% (inactive) and -2.6% (inactive), respectively. Also, the max response in test [2] is -2.92%; in test [4], -13%; in [16], -5.27%; in test [17], -3.25% (inactive); in [8], -0.8% (inactive); in test [10], -9.16% (inactive). The results for the max response in test [11] and in test [13] were -0.837% (inactive) and 0.205% (inactive), respectively. The compound was classed as inactive in [19] and in test [18]. Besides, the activity change % (negative = inhibition) in [5] is 17% (inactive).
Consider `CC(C)(C)c1ccc(O)c(C(C)(C)C)c1`, for which the Potency entry in test [1], in test [15], in [9] and in test [12] was “inactive” in each case. Further, the activation is -9.25% (inactive) in test [14], 1.63% (inactive) in test [6] and 0.859% (inactive) in test [7]. Besides, in test [19], the outcome was inactive. Further, the max response in test [4] was -10.9%; in [16] it was -6.68%; in test [8], 8.37% (inactive); in test [10], -2.61% (inactive); in test [11] it was -8.41% (inactive); in test [13] it was 6.32% (inactive). Further, the activity change % (negative = inhibition) in test [5] was 5.44% (inactive).
